The text below walks through data of the supplement of paper PMC10105736.

What all share (test): MAPPIT interaction score (arbitrary units); higher = stronger binary interaction signal, active = hit call of the paper
Experiment [1] has as its target CG14464. To be noted: MAPPIT configuration: N-N; pair source set: RRS.
Experiment [2] addresses CG1416. To be noted: MAPPIT configuration: N-N; pair source set: DPIM.
Experiment [3] deals with CG14764. The note with it: MAPPIT configuration: N-N; pair source set: Curagen_low_conf.
Experiment [4] concerns the target CG6933. To be noted: MAPPIT configuration: N-N; pair source set: Lit-BS-16.
Experiment [5] has as its target CG15211. The note with it: MAPPIT configuration: N-N; pair source set: screen_2.
Experiment [6] concerns the target ReepB. The note with it: MAPPIT configuration: N-C; pair source set: screen_3.
In experiment [7] the target is CG14818. To be noted: MAPPIT configuration: N-N; pair source set: screen_2.
Experiment [8] concerns the target Tm1. The note with it: MAPPIT configuration: N-N; pair source set: screen_1.
Experiment [9] addresses dgrn. To be noted: MAPPIT configuration: N-N; pair source set: screen_1.
Experiment [10] deals with CG15126. The note with it: MAPPIT configuration: N-N; pair source set: Curagen_high_conf.
Experiment [11] concerns the target Slob. The note with it: MAPPIT configuration: N-N; pair source set: Curagen_high_conf.
The target in experiment [12] is CG14282. To be noted: MAPPIT configuration: N-C; pair source set: RRS.

Unmarked numbers belong to inactive results.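 The calls were made as follows: active = MAPPIT score above the 99th percentile of random reference set scores in the same batch; inactive = at or below it.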
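Also: HEK293T cells with Epo stimulation, STAT-responsive firefly luciferase reporter, fold induction versus unstimulated cells divided by the larger fold induction of two negative controls lacking either bait or prey.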

B1: Cdk12 (protein)
chain: MHASSAAATALVEYSDVSSEDFSDQEAGDLDADAGKGAGNIKKPKPAPDNQFSKGRLDAKPDKEGYDNYRSRRAEDSSDPVAAGSRQTSSSEATNPREEPSQASNTSKDELWGREIYMSSDSIDTDELEAEMKRQKRKKQKKEKHKHKSKKKSKKRKKKRAKSYSSIDSMSDNDINALLDRRYTPPTAPSKSNERTVSAAPSSFTPHNLKESSSPATPPPVRRPNTNSNYYGESSLETANSALGSNLQVTVTNKQSISNRLRSPPPSSRSSGNGPRFGNSPRTPPPSHYSSSGGGGVGSGSVVRDSRSSRYVNSPHKEDVSAHHRSSHDHGYQGRYSGAGSSSHDTRKVKRLSPELDRYNHQPSTPPHKRRKFSDGREVGLGNFEHSRHHSGKYERYSRDRYSRRSSRSPSVQHSRSRQSPSGGLSSGSNAFRHGGSHKHKYGTTVSSTPSHTTRTSKRASGTGTSGDRYSRSPRTSSRYMESSPPSPVGASGSHHYHHRRSPRMRQRTRGDSRRRSPSSASSESSASRSRSPTSRDLKHKREEYIKKISETSLFAELVKDRHKRQKALKEIIERQEENSNSNSNGALTINDNSSSVDGNTPNAADGRSAPGSGTPAAASTTSNGLQALGSKPDLDLNNIPMPNKQNDSVVSNPASNADVPDSVAQLKQPLLVPPFSASKNNIKPKSLTSLPLPPGMNVLDLAGARSPSPGQKKESDEKNVTSSGSANKSVLNLPMPPVIPGSEELSGDDDVIDSPEDFDAPAVGTVHGHGGGPGTTRQRPVILNRRDSRNNVRDWGERCVDVFEMIAQIGEGTYGQVYKARDHHTNDMVALKKVRLEHEKEGFPITAVREIKILRQLNHRNIVNLHEIVTDKQDAVEFRKDKGSFYLVFEYMDHDLMGLLESGMVDFNEENNASIMKQLLDGLNYCHKKNFLHRDIKCSNILMNNRGKVKLADFGLARLYNADDRERPYTNKVITLWYRPPELLLGEERYGPSIDVWSCGCILGELFVKRPLFQANAEMAQLETISKICGSPVPAVWPNVIKLPLFHTLKQKKTHRRRLREDFEFMPAPALDLLDKMLDLDPDKRITAEDALRSPWLRKINPDEMPTPQLPTWQDCHELWSKKRRRQMREQQESLPPTVIASTKYQQHGATMVGDA
For B1, the MAPPIT interaction score in experiment [1] was 0.381.

B2: M6 (protein)
chain: MSKVKNLLAKMLQRFGKNSSQADSQRYDSLEEIAQNQANERMLRATQVGLEEHLVICLETEAGSFYWHSQ
On to B2, for which, in experiment [2], the MAPPIT interaction score was -0.155.

B3: cad (protein)
chain: MVSHYYNTLPYTQKHSAANLAYASAAGQPWNWTPNYHHTPPNHQFLGDVDSSHAAHHAAAAHQMYYNSHHMFHSAAAASAGEWHSPASSTADNFVQNVPTSAHQLMQQHHHHHAHASSSSASSGSSSSGGAPGAPQLNETNSSIGVGGAGGGGGVGGATDGGPGSAPPNHQQHIAEGLPSPPITVSGSEISSPGAPTSASSPHHHLAHHLSAVANNNNNNNNNNNSPSTHNNNNNNNSVSNNNRTSPSKPPYFDWMKKPAYPAQPQPGKTRTKDKYRVVYTDFQRLELEKEYCTSRYITIRRKSELAQTLSLSERQVKIWFQNRRAKERKQNKKGSDPNVMGVGVQHADYSQLLDAKAKLEPGLHLSHSLAHSMNPMAAMNIPAMRLHPHLAAHSHSLAAVAAHSHQLQQQHSAQMSAAAAVGTLSM
On to B3, for which the results for the MAPPIT interaction score in [3] and in experiment [4] were -0.0445 and -0.219, respectively.

B4: GluProRS (protein)
chain: MSIKLKANLNNPPISGLATAHLINGTVPVEIVWSKEETSLQFPDNRLLVCHSNNDVLRALARAAPDYKLYGETAIERTQIDHWLSFSLTCEDDISWALSFLDKSIAPVTYLVANKLTIADFALFNEMHSRYEFLAAKGIPQHVQRWYDLITAQPLIQKVLQSLPEDAKVKRSPQSSKEQTPAKTGERKQEGKFVDLPGAEMGKVVVRFPPEASGYLHIGHAKAALLNQYYALAFQGTLIMRFDDTNPAKETVEFENVILGDLEQLQIKPDVFTHTSNYFDLMLDYCVRLIKESKAYVDDTPPEQMKLEREQRVESANRSNSVEKNLSLWEEMVKGSEKGQKYCVRAKIDMSSPNGCMRDPTIYRCKNEPHPRTGTKYKVYPTYDFACPIVDAIENVTHTLRTTEYHDRDDQFYWFIDALKLRKPYIWSYSRLNMTNTVLSKRKLTWFVDSGLVDGWDDPRFPTVRGIIRRGMTVEGLKEFIIAQGSSKSVVFMNWDKIWAFNKKVIDPIAPRYTALEKEKRVIVNVAGAKVERIQVSVHPKDESLGKKTVLLGPRIYIDYVDAEALKEGENATFINWGNILIRKVNKDASGNITSVDAALNLENKDFKKTLKLTWLAVEDDPSAYPPTFCVYFDNIISKAVLGKDEDFKQFIGHKTRDEVPMLGDPELKKCKKGDIIQLQRRGFFKVDVAYAPPSGYTNVPSPIVLFSIPDGHTKDVPTSGLKVNAPDAKATKKASSPVSSSGQASELDSQISQQGDLVRDLKSKKAAKDQIDVAVKKLLALKADYKSATGKDWKPGQTSASSAPVPAASSSSANDAVSVNASIVKQGDLVRDLKGKKASKPEIDAAVKTLLELKAQYKTLTGQDWKPGTVPTTAAPSASAAPSVGVNDSVAQILSQITAQGDKVRELKSAKADKATVDAAVKTLLSLKADYKAATGSDWKPGTTAPAPAAAPVKVKQEKNPDPASVLTVNTLLNKIAQQGDKIRQLKSAKSEKSLVEAEVKLLLALKTDYKSLTGQEWKPGTVAPAPTTVNVIDLTGGDSGSDVGSVLSKIQAQGDKIRKLKSEKAAKNVIDPEVKTLLALKGEYKTLSGKDWTPDAKSEPAVVKKEASPVSMASPAKDELTQEINAQGEKVRAAKGNKAAKEVIDAEVAKLLALKAKYKEVTGTDFPVAGRGGGGGGGSAKKAPKEAQPKPAKPVKKEPAADASGAVKKQTRLGLEATKEDNLPDWYSQVITKGEMIEYYDVSGCYILRQWSFAIWKAIKTWFDAEITRMGVKECYFPIFVSKAVLEKEKTHIADFAPEVAWVTKSGDSDLAEPIAVRPTSETVMYPAYAKWVQSYRDLPIRLNQWNNVVRWEFKQPTPFLRTREFLWQEGHTAFADKEEAAKEVLDILDLYALVYTHLLAIPVVKGRKTEKEKFAGGDYTTTVEAFISASGRAIQGATSHHLGQNFSKMFEIVYEDPETQQKKYVYQNSWGITTRTIGVMIMVHADNQGLVLPPHVACIQAIVVPCGITVNTKDDERAQLLDACKALEKRLVGGGVRCEGDYRDNYSPGWKFNHWELKGVPLRLEVGPKDLKAQQLVAVRRDTVEKITIPLADVEKKIPALLETIHESMLNKAQEDMTSHTKKVTNWTDFCGFLEQKNILLAPFCGEISCEDKIKADSARGEEAEPGAPAMGAKSLCIPFDQPAPIAASDKCINPSCTNKPKFYTLFGRSY
As to B4, the MAPPIT interaction score was 0.0202 in experiment [5] and 1.56 in experiment [6].

B5: CG10681 (protein)
chain: MSHLGLADVHQSEDATPDLESFTGFGNSAAEAFIQSLAGMVNQGDVETMIRAQKQMLQRFEKTNEMLLNCNALSQSRLKSASEDFKRHVKCLSEMKKDLDYIFRKIRIIKQKLQSQFPAIYAEVQPQRSSLAEEAEDDTEAQAKKTAETPAPAAAKPVLSTKKSAATIEYVQMEEAVDNGTVEIENELIKRVCSVETANPNDSSDCTSEDTG
Turning to B5, the MAPPIT interaction score was 5 (active) in experiment [7], 2.36 in experiment [8] and 0.165 in experiment [9].

B6: Fem-1 (protein)
chain: MHAELYRTRKRWYESAWPGAGFWRGANDTLPVTNYITYPANFDQPDGQSLTPLTMAAMMGNVKFVKTLLSHYDVDLDRECNVIYDGMVVYGATALWVAAGMGHLQIVKMLVQAGAAINHNTKAQSSPLRAACYEGRLDIVEFLIDNGADVNATNLFNNNTLMIAAYKGHHLVVKTLLQNGSRANDQALCGATALHYAAESGHLDVVVALLDHGATLKKNELGITPALQAAERLHEDVLEAFIERPELMSLEEQITALELLGATYANDKIKYDVNKAYGYLLRAMQLRYSNPRGVIRKRVQPTVPAYDNWLETENLPELYAIKLNHHSIHMESLAIRERILGRNNPELPQAIIYRGAVMADQGRFYQCQVLWNYAIDLRMRNNVSVDRDLLRFAQLFAQILRVENHNLTLDHVLPVLAKCQQEIENNKFKIKEAKPNACPSLWQDQNNQNCITALYLIKIVTHLARRKKDQNIDEEHIQQLFLVVRKFIQNDTRLQDGQTLLHIAVNGVMPVDEFYTNEMCRFPCYATALVLVHCGASVVAVDSDRNTPLHILVTKVNTTQDRQAEMARILELFVEAGAHLDAVNAAGQTAATACKLPILANRLHAHQNAHTSLKCLAARSIATNRLNFKGLIPTQLEAFIQMHSVRKVLP
For B6, the MAPPIT interaction score was 2.87 (active) in [10] and 0.0788 in [11].

B7: Fkbp12 (protein)
chain: MGVQVVPIAPGDGSTYPKNGQKVTVHYTGTLDDGTKFDSSRDRNKPFKFTIGKGEVIRGWDEGVAQLSVGQRAKLICSPDYAYGSRGHPGVIPPNSTLTFDVELLKVE
For B7, the MAPPIT interaction score in experiment [12] is -0.281.
